The source of these data is PubChem BioAssay.

The nature of test [1]: P. berghei load reduction in hepatocytes – cell-based, HepG2, luciferase luminescence, HepG2 viability, primary screen (AID 624349; in the data active means parasite load remaining mostly below about 12%, no sharp cut-off; inactive means mostly above about 10%;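 further: 100% = mean of DMSO negative control wells on the same plate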). Conditions: P. berghei liver stage in HepG2, luciferase luminescence, concentration not given here; parasite load remaining: stronger effect = lower value; viability: measured here: HepG2 viability without parasites.
The nature of test [2]: EMT-state selective cytotoxicity in co-culture – imaging, PC-3E GFP, TEM4-18 mCherry, primary screen (AID 1345086;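 active means compounds killing one labelled cell type while sparing the other, by normalised counts and ratio limits, not self-fluorescent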;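 on all read-outs here: cells exposed to compound for 72 h before imaging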;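 on red/green cell ratio (normalised): normalised mesenchymal count divided by normalised epithelial count so high means epithelial killing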). Conditions: PC-3E GFP / TEM4-18 mCherry co-culture, imaging cell counts, at 1 µM; for red/green cell ratio (normalised): actives lie on both sides.
In test [3] the test system is Aerobactin synthetase IucA (Klebsiella pneumoniae hvKP1). Put plainly: IucA enzyme inhibition, primary screen, biochemical, Spectrum library (AID 1346200).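 Further: 100% = wells without compound and 0% = wells lacking enzyme.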 Conditions: malachite green pyrophosphate, A620, at 8 µM, stronger effect = lower value.
Test [4] is described as follows: viability loss with induced miR-34 in A549 – imaging, A549 dox-inducible miR-34, nuclei and caspase counts, primary screen (AID 1347080;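 active means compounds whose cell count with miR-34 switched on is under 0.7 times the count with it off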). Conditions: A549 miR-34 inducible, Hoechst nuclei count, 48 h.
Test [5] is described as follows: galactose survival enhancers in mitochondrial complex I cybrids – cell-based, galactose medium, ATP luminescence, primary screen (AID 1645843;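 active means z-score of at least 1.8 in each of two replicates, scored against plate mean and spread of sample wells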;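 further: positive z means more ATP and so rescue of galactose-driven cybrid death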). Conditions: complex I mutant cybrid cells, 72 h, stronger effect = higher value.
For test [6], the target named is Mitogen-activated protein kinase 7 (Homo sapiens) (UniProt Q13164). The experiment in a line: Gal4-ERK5 driven luciferase induction – cell-based, HTS, primary screen (AID 1508626;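 active means luciferase signal above three times the same-plate solvent-only control wells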;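 further: luciferase driven by Gal4-ERK5 fusion binding five Gal4 sites before minimal TATA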). The note with it: HeLa Gal4-ERK5 transactivation, 18 h, at 5 µM, stronger effect = higher value.
Chain of Mitogen-activated protein kinase 7 (Homo sapiens) (Q13164 whole entry, looked up, the tested form may be a part): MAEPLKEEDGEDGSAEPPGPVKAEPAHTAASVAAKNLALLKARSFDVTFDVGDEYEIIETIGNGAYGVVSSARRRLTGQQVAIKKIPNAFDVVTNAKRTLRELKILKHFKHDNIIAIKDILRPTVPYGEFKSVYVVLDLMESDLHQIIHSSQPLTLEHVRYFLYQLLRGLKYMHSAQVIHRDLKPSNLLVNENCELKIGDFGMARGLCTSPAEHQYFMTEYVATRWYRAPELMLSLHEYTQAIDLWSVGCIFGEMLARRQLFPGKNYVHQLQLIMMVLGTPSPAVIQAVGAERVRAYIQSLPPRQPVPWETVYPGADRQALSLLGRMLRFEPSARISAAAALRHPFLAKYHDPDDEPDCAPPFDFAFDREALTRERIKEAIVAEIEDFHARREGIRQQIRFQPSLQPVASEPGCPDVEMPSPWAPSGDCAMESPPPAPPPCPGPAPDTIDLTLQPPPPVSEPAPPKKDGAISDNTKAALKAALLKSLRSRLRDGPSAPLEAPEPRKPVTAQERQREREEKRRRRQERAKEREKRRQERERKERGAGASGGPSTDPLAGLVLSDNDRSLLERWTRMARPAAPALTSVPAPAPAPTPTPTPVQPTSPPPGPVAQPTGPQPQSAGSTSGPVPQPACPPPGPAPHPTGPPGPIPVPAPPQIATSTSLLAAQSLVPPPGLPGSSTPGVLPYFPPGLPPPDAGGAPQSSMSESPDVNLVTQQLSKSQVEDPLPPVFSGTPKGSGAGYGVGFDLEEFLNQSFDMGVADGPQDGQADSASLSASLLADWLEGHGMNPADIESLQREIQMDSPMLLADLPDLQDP
Test [7] can be described thus: blockers of polyQ-driven CASP3 activation – cell-based (AID 1583). Conditions: polyglutamine-induced caspase-3 activation, cell assay; stronger effect = higher value;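 tested at 10 µM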.
Test [8] in a line: yeast 75Q aggregation reduction – 75Q-TubU reporter (AID 1593). Conditions: Yeast 75Q polyglutamine aggregation reporter.
The nature of test [9]: restoration of touch response, mutant HTT neurons – whole organism, C. elegans mechanosensory neurons, N-terminal huntingtin (AID 1599). The note with it: C. elegans polyQ-huntingtin mechanosensory neurons, stronger effect = higher value.
A short description of test [10]: blockers of cytochrome c efflux from mitochondria – biochemical, purified mitochondria (AID 1603).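 Further: mouse liver mitochondria challenged with calcium chloride; signal normalized to the plate average as 100%.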 Conditions: stronger effect = lower value.
Test [11] in a line: polyglutamine aggregate formation blockers (AID 1604). Conditions: polyglutamine-induced protein aggregation inhibition assay; stronger effect = higher value; tested at 2.5 µM.
Test [12] can be described thus: glutamate transport activators, MN-1 cells, MN-1 cell line (AID 1612).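 Further: tested at 1 µM final; 0% = mean of DMSO vehicle wells on each plate; positive means more glutamate uptake than control and negative means less.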 Conditions: MN-1 motor neuron cells, stronger effect = higher value.
The nature of test [13]: 75Q-TubH aggregate inhibition, S. cerevisiae, yeast (AID 1616). Conditions: S. cerevisiae 75Q-TubH polyglutamine aggregation suppression; stronger effect = higher value.
[14] abbreviates: measured here: epithelial PC-3E GFP cell survival.
Where [15] appears, read: measured here: mesenchymal TEM4-18 mCherry cell survival.

Molecules are shown by their SMILES. Several values for one entry are separate records, joined by “and”; a condition that tells them apart may be missing. Identical values can stand only once. For part of these data: Entries with a potency or affinity are not part of this list. Activity calls are given as the source filed them. Unless noted, how the calls were made is not given here.

On to `C=C1CC2C(CC[C@]3(C)C(=O)CCC23)[C@@]2(C)C=CC(=O)C=C12` (stereo partly drawn), for which, in [1], the parasite load remaining was 9.27% (inactive). The viability in test [1] was found to be 99%. Further, the red/green cell ratio (normalised) in test [2] was 1.16 (inactive). The normalised cell number in test [2] (setting [14]) was found to be 1.01; in test [2] (setting [15]), 1.17. The activity remaining in test [3] is 121% (inactive). The fold change in test [4] (stronger effect = lower value) is 0.911 (inactive) and 0.833 (inactive); in test [4] (measured here: relative caspase fold change +Dox/-Dox), 1 and 2.69. Moreover, the cell count in test [4] (measured here: total cells with miR-34 induction, stronger effect = lower value) is 8770 and 9350; in [4] (measured here: total cells without miR-34 induction) it was 9630 and 11200. For the same molecule, the z-score in test [5] is -1.42 (inactive).

`Cc1c(O)c(O)cc2c1CC=C1[C@@]2(C)CC[C@@]2(C)C3C[C@](C)(C(=O)O)CC[C@]3(C)CC[C@]12C` (stereo partly drawn): the red/green cell ratio (normalised) in test [2] was 0.65 (inactive). In addition, the values for the normalised cell number in test [2] (setting [14]) and in [2] (setting [15]) were 0.64 and 0.41, respectively. In test [3], the activity remaining is 103% (inactive).

As to `CC1=CC(=O)c2c(O)cccc2C1=O`, the red/green cell ratio (normalised) in test [2] is 0.13 (inactive). The normalised cell number in test [2] (setting [14]) worked out at 0.08; in test [2] (setting [15]) it was 0.01. The activity remaining in test [3] was 112% (inactive). For the same molecule, the luciferase signal in [6] was 276 AU (active).

On to `CC1OC(=O)[C@@H](C(C)C)NC(=O)C(C(C)C)OC(=O)[C@H](C(C)C)NC(=O)C(C)OC(=O)[C@@H](C(C)C)NC(=O)C(C(C)C)OC(=O)[C@H](C(C)C)NC(=O)C(C)OC(=O)[C@@H](C(C)C)NC(=O)C(C(C)C)OC(=O)[C@H](C(C)C)NC1=O` (stereo partly drawn), for which the red/green cell ratio (normalised) in [2] is 0.92 (inactive). The normalised cell number in test [2] (setting [14]) worked out at 0.32; in test [2] (setting [15]) it was 0.29. In addition, in test [3], the activity remaining was 122% (inactive).

Regarding `N#CC(O[C@@H]1O[C@H](CO[C@@H]2O[C@H](CO)[C@@H](O)[C@H](O)[C@H]2O)[C@@H](O)[C@H](O)[C@H]1O)c1ccccc1` (stereo partly drawn), the inhibition in test [7] was 3.65%. In test [8], the score is 1.42. Further, the rescue above control in test [9] is -2.1. In test [10], the cytochrome c release ratio came to 1.2. The inhibition of aggregation in [11] turned out to be 36.6%. For the same molecule, the glutamate uptake change in test [12] worked out at 14%. The aggregation suppression score in test [13] is 1.51. For the same molecule, in test [1], the parasite load remaining was 116% (inactive). Further, the viability in test [1] is 70.2%. Besides, the red/green cell ratio (normalised) in test [2] is 1 (inactive). The normalised cell number in test [2] (setting [14]) and in [2] (setting [15]) was 0.94 each time. Further, in test [3], the activity remaining is 123% (inactive).

Turning to `C[C@@H]1O[C@@H](O[C@H]2CC[C@]3(C=O)C4CC[C@]5(C)[C@@H](C6=CC(=O)OC6)CC[C@]5(O)C4CC[C@]3(O)C2)[C@H](O)[C@H](O)[C@H]1O` (stereo partly drawn), in [1], the parasite load remaining is 3.9% (inactive). Moreover, the viability in test [1] was 51%. Also, the red/green cell ratio (normalised) in test [2] was 0.21 (inactive). For the same molecule, the normalised cell number in [2] (setting [14]) was 0.1; in test [2] (setting [15]), 0.02. In addition, in [3], the activity remaining was 95.5% (inactive).

`Nc1ncn[nH]1`: the red/green cell ratio (normalised) in [2] was 1.3 (inactive). Moreover, the normalised cell number amounted to 0.82 in test [2] (setting [14]) and 1.07 in [2] (setting [15]). Besides, in [3], the activity remaining is 92.7% (inactive). In test [6], the luciferase signal is 24 AU (inactive).

As to `O=c1cccc2n1C[C@H]1CNCC2C1`, in test [1], the parasite load remaining is 64.2% (inactive) and the viability came to 103%. The red/green cell ratio (normalised) in [2] is 0.78 (inactive). The normalised cell number in test [2] (setting [14]) stood at 1.31. In test [2] (setting [15]), this molecule returned a normalised cell number of 1.02. Further, the activity remaining in test [3] was 107% (inactive).

Regarding `CC[C@H]1C2CC3[C@@H]4N(C)c5ccccc5[C@]45C[C@@H](C2C5O)N3[C@@H]1O` (stereo partly drawn), in [1], the parasite load remaining is 88.5% (inactive) and the viability worked out at 73.8%. Moreover, in test [2], the red/green cell ratio (normalised) is 1.03 (inactive). In test [2] (setting [14]), this molecule returned a normalised cell number of 0.98. Also, the normalised cell number in test [2] (setting [15]) was found to be 1.01. In test [3], the activity remaining was 112% (inactive).

On to `c1cncc(C2CCCCN2)c1` (stereo not drawn), for which, in test [2] (counts scaled to control wells, 1 = unselective), the red/green cell ratio (normalised) is 0.98 (inactive). In addition, the normalised cell number was 1.09 in [2] (setting [14]) and 1.07 in test [2] (setting [15]). In test [3], the activity remaining was 102% (inactive). In test [6], the luciferase signal was 20 AU (inactive).

For `CC[C@H]1CN2CCC1C[C@@H]2[C@@H](O)c1ccnc2ccc(OC)cc12` (stereo partly drawn), the inhibition in test [7] was -3.48%. Further, in test [8], the score was 1.22. Besides, the rescue above control in [9] is -8.65. For the same molecule, in test [10], the cytochrome c release ratio is 0.67. For the same molecule, the inhibition of aggregation in [11] was 32.5%. This molecule also registered a glutamate uptake change in test [12] of 1.44%. Moreover, in [13], the aggregation suppression score was 1.35. The parasite load remaining in [1] is 20% (inactive). The viability in test [1] stood at 79.3%. For the same molecule, the red/green cell ratio (normalised) in test [2] was 0.99 (inactive). For the same molecule, the normalised cell number in [2] (setting [14]) amounted to 1.01; in test [2] (setting [15]), 1. In addition, the activity remaining in test [3] is 117% (inactive).

In general, viability refers to a read-out of living cells in per cent, often relative to untreated cells. By inhibition is commonly meant the relative decrease from the control value, in per cent.
